What was measured:
Assay type in all cases: functional
[1] = target: Solute carrier family 2, facilitated glucose transporter member 1 (Homo sapiens) (UniProt P11166); experiment: ST_JUDE_LEISH: Cytotoxicity at 2uM final concentration against transgenic Leishmania Mexicana promastigotes LmGLUT1 that are glucose transport deficient and complemented with the human glucose transporter GLUT1. Activity is measured by DNA content using SYBR green in vitro
[2] = target: Hexose transporter 1 (Plasmodium falciparum) (UniProt O97467); experiment: ST_JUDE_LEISH: Cytotoxicity at 2uM final concentration against transgenic Leishmania Mexicana promastigotes LmPfHT that are glucose transport deficient and complemented with the Plasmodium falciparum hexose transporter. Activity is measured by DNA content using SYBR green in vitro
[3] = target: Glucose transporter (Leishmania mexicana) (UniProt O61059); experiment: ST_JUDE_LEISH: Cytotoxicity at 2uM final concentration against transgenic Leishmania Mexicana promastigotes LmGT2 that are glucose transport deficient and complemented with the L. Mexicana glucose transporter 2. Activity is measured by DNA content using SYBR green in vitro

Solute carrier family 2, facilitated glucose transporter member 1 (Homo sapiens), sequence (P11166 whole entry): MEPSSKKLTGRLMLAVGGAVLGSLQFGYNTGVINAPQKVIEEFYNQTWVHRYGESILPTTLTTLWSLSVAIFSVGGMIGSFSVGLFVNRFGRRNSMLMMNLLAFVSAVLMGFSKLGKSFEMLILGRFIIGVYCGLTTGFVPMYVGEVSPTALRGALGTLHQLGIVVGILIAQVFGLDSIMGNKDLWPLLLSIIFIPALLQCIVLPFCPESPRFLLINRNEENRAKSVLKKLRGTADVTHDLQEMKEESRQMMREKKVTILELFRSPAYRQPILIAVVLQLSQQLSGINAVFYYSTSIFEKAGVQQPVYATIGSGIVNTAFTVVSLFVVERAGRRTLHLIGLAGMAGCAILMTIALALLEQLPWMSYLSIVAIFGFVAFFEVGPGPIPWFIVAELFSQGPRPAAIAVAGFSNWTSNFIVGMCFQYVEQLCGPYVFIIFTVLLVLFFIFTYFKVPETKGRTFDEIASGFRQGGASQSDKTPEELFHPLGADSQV

Question: What does the source list for `O=C(NCc1ccccc1)OC1CNCCC1c1ccc(C(O)Cc2ccccc2)cc1` (stereo unspecified)?
Answer: inhibition [1]: 1.68%; inhibition [2]: 1.62%; inhibition [3]: 2.32%

Question: What does the source list for `NC1CCN(Cc2cccc(-c3csc(-c4nc5ccccc5[nH]4)c3)c2)C1` (stereo unspecified)?
Answer: inhibition [1]: 2.21%; inhibition [2]: 1.55%; inhibition [3]: 4.6%

Question: For `O=C(/C=C/c1ccc(Cl)c(Cl)c1)N1CCC(CCN2CCC(c3c[nH]c4ccncc34)CC2)CC1`, which inhibition [1] is on record?
Answer: 3.03%

Question: What about the inhibition [2] of the same compound?
Answer: 4.39%

Question: And the inhibition [3]?
Answer: 6.65%

Question: For `O=C(NCc1cccc(OC(F)(F)F)c1)c1cnc2c(c1)nc(-c1c[nH]c(-c3ccccc3)n1)n2CCc1c[nH]cn1`, which inhibition [1] is on record?
Answer: 2.3%

Question: And the inhibition [2]?
Answer: 2.34%

Question: What about the inhibition [3] of the same compound?
Answer: -2.01%

Question: How did the inhibition [1] turn out when `NC1=NC2(CCCCC2)N(OCCCCCCCCNc2nc(N)nc(N)n2)C(N)=N1` was run?
Answer: 4.34%

Question: What about the inhibition [2] of the same compound?
Answer: 5.05%

Question: And the inhibition [3]?
Answer: 5.12%

Question: With `N#Cc1cccc(-c2cnc(N)c(-c3nc4cc(S(N)(=O)=O)ccc4[nH]3)c2)c1` as the compound, how does the inhibition [1] read?
Answer: 1.03%

Question: What about the inhibition [2] of the same compound?
Answer: 1.38%

Question: And the inhibition [3]?
Answer: 2.21%

Question: Which inhibition [1] does the source give for `Cc1cccc2nc(-c3ccc(-c4ccc(NC(=O)Nc5ccc(Cl)c(Cl)c5)cc4)s3)[nH]c12` here?
Answer: 1.5%

Question: And the inhibition [2]?
Answer: 1.27%

Question: What about the inhibition [3] of the same compound?
Answer: -6.86%

Question: With `Cn1nc(-c2ccc(CNC3CCc4ccccc43)cc2)c2cnc(NCCCN3CCCC3)nc21` (stereo unspecified) as the compound, how does the inhibition [1] read?
Answer: 7.46%

Question: And the inhibition [2]?
Answer: 13.8%

Question: What about the inhibition [3] of the same compound?
Answer: 8.91%

Question: What does the source list for `COc1ccc(CNCc2ccsc2)cc1-c1ccc(OC)c(S(=O)(=O)NCCN2CCCC2)c1`?
Answer: inhibition [1]: 1.22%; inhibition [2]: 1.92%; inhibition [3]: -1.86%

Question: `CCc1ccc(S(=O)(=O)Nc2ccc(CCN(C)C3CCN(C)CC3)cc2)cc1` was tested. Which inhibition [1] did it give?
Answer: 3.75%

Question: What about the inhibition [2] of the same compound?
Answer: 3.41%

Question: And the inhibition [3]?
Answer: 2.27%

Question: Which results are given for `Cc1ccc(C(C)C)c(Oc2ccc3nc(N)nc(N)c3c2)c1`?
Answer: inhibition [1]: 13.2%; inhibition [2]: 8.97%; inhibition [3]: 5.01%

Question: Which results are given for `N#Cc1ccc(CN2CCC(NC(=O)c3ccc(-c4nnc(-c5cccc6ccccc56)o4)cc3)CC2)cc1`?
Answer: inhibition [1]: 4.73%; inhibition [2]: 2.48%; inhibition [3]: -1.38%
